Assay [1] can be described thus: Confirmation and Secondary Assay for Modulators of Hemoglobin Beta Chain Splicing at IVS2 654 locus (AID 910).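 Further: HeLa cells stably carrying EGFP split by mutant beta-globin IVS2-654 intron.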 Particulars: HeLa EGFP-654 splicing reporter, GFP fluorescence, 48 h; series mostly up to 46.1 µM. An outline of the steps:
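HeLa cells stably expressing EGFP interrupted by β-globin IVS2-654 intron, seeded overnight in Opti-MEM/2% FCS, then treated 2 days at 37 °C. Restored splicing read as total peak GFP intensity per well by laser scanning cytometry (488 nm excitation, 500–520 nm emission); 500 nM antisense PNA as control.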

The target of assay [2] is Cytochrome P450 2C19 (Homo sapiens) (UniProt P33261). Nature of the assay: qHTS Assay for Inhibitors and Substrates of Cytochrome P450 2C19 (AID 899). Further: nearly all actives have a fitted effect of over 60% in size. Further: potency means the concentration at half of the fitted maximal effect. The following applies: recombinant CYP2C19, luciferin-H EGE luminescence; series mostly up to 57.1 µM. The essentials: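 5 nM human CYP2C19 with 10uM Luciferin-H EGE (at KM) in 50mM KPO4, compound preincubated 10 min at 37C, then NADPH regeneration for 60 min at 37C. Luciferin read by luminescence after detection reagent; normalized to 57uM ketoconazole as full inhibition.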
On the technique in general: In qHTS, concentration-response curves come from the screen itself.

A short description of assay [3]: qHTS Assay for Identification of Small Molecule Antagonists for Thrombopoietin (TPO) Signaling Pathway (AID 918). Further: potency means the concentration at half of the fitted maximal effect; nearly all actives have a fitted effect of over 60% in size. Particulars: TPO-dependent cell signaling reporter, antagonist mode. The essentials: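 Inhibition read as reduced luciferase luminescence after 24 h at 37 C in IL-3-deprived Ba/F3 cells carrying human TPO receptor and GPIIb-promoter reporter, stimulated with 26 pM TPO (final, its EC50) alongside compound.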

Assay [4] can be described thus: Cell Viability - LYMP2-001 (AID 921). Further: nearly all actives have a fitted effect of over 70% in size. Further: potency means the concentration at half of the fitted maximal effect. The following applies: LYMP2-001 lymphoblastoid cell viability; series mostly up to 92.2 µM. The essentials:
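Human lymphoblastoid LYMP2-001 cells, 2500 per well, in complete medium, treated 24 h at 37 C. Viability from cellular ATP by CellTiter-Glo luminescence; AC50 from Hill-equation fits of qHTS concentration-response.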

The target in assay [5] is Muscarinic acetylcholine receptor M1 (Rattus norvegicus) (UniProt P08482). Nature of the assay: qHTS Assay for Antagonists of Acetylcholine Muscarinic M1 Receptor: Kinetic Measurement of Intracellular Calcium Response (AID 943).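 Further: Fluo-4 calcium signal as peak divided by basal fluorescence over 4 min; nearly all actives have a fitted effect of over 75% in size.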 The following applies: M1-expressing cells, kinetic intracellular calcium fluorescence; series mostly up to 35.3 µM. An outline of the steps: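 Antagonism measured as reduction of carbachol-evoked (EC80, 100 nM final) calcium flux in rat M1-CHO cells after 10 min compound exposure. Fluo-4 signal read kinetically; ratio of maximal to basal fluorescence.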

The target in assay [6] is Pyruvate kinase (Leishmania mexicana) (UniProt Q27686). Nature of the assay: qHTS Validation Assay for Inhibitors of Leishmania Mexicana Pyruvate Kinase (AID 945). Particulars: purified L. mexicana pyruvate kinase, enzyme activity, E451W mutant enzyme; series mostly up to 57.5 µM. The essentials:
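Pyruvate kinase activity of E451W LmPYK (0.2 nM) was followed as ATP output after 1 h at room temperature with 0.5 mM PEP and 0.1 mM ADP, detected by PKLight luminescence.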

Assay [7] can be described thus: Cell Viability - LYMP1-002 - Assay at 16 hr (AID 948). Further: potency means the concentration at half of the fitted maximal effect. The following applies: LYMP1-002 lymphoblastoid cell viability; series mostly up to 92.2 µM. An outline of the steps:
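LYMP1-002 human lymphoblastoid cells, 2500/well, were treated with compounds for 16 hr at 37 C in complete medium. Viability was read as intracellular ATP by CellTiter-Glo luminescence, and AC50 was derived from a Hill fit to concentration-response data.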

The target of assay [8] is Pyruvate kinase PKM (Homo sapiens) (UniProt P14618). Nature of the assay: qHTS Assay for Activators of Human Muscle Pyruvate Kinase (AID 954; active means well fitted curve in the direction sought with a large enough effect, not every such curve was filed as active). Particulars: purified human muscle pyruvate kinase, luciferase-coupled luminescence, 1 h; series mostly up to 57.5 µM. The essentials:
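Compound pinned into substrate mix (0.5 mM PEP, 0.1 mM ADP), then 0.1 nM PKM2 added; 1 h, RT. Stop/detection luciferase reagent added, luminescence read. Normalized to no-inhibition and no-enzyme or reference-inhibitor controls.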

A short description of assay [9]: MultiTox-Fluor Cytotoxicity Assay - LYMP1-002 - Dead Cells (AID 960). Further: potency means the concentration at half of the fitted maximal effect; nearly all actives have a fitted effect of over 60% in size. The following applies: LYMP1-002 lymphoblastoid cells, dead-cell protease fluorescence; series mostly up to 46.1 µM. An outline of the steps: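 Dead-cell fluorescence (Ex/Em 485/520) after 16 h compound exposure at 37 C of LYMP1-002 lymphoblastoid cells in complete medium; AC50 by Hill equation, with data scaled between DMSO and 15 uM tetraoctylammonium bromide.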

The nature of assay [10]: MultiTox-Fluor Cytotoxicity Assay - LYMP1-003 - Dead Cells (AID 961). Further: nearly all actives have a fitted effect of over 70% in size. Further: potency means the concentration at half of the fitted maximal effect. Particulars: LYMP1-003 lymphoblastoid cells, dead-cell protease fluorescence; series mostly up to 92.2 µM. The essentials:
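LYMP1-003 human lymphoblastoid cells (2500/well) exposed to compound 16 h at 37 C in complete medium; dead-cell protease read with bis-AAF-R110 fluorescence (Ex/Em 485/520) after 60 min at room temperature. Normalized to DMSO and 15 uM tetraoctylammonium bromide; AC50 from Hill fit.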

A short description of assay [11]: MultiTox-Fluor Cytotoxicity Assay - LYMP1-003 - Live Cells (AID 962). Further: potency means the concentration at half of the fitted maximal effect. The following applies: LYMP1-003 lymphoblastoid cells, MultiTox-Fluor live-cell protease fluorescence; series mostly up to 92.2 µM. An outline of the steps: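 Live-cell protease activity (GF-AFC substrate, 405/510 nm, 60 min at room temperature) after 16 h, 37 C compound exposure of human lymphoblastoid LYMP1-003 cells; concentration-response fitted to the Hill equation for AC50.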

The nature of assay [12]: Cell Viability - LYMP1-003 - Assay at 24 hr (AID 963). Further: potency means the concentration at half of the fitted maximal effect. Particulars: LYMP1-003 lymphoblastoid cell viability; series mostly up to 92.2 µM. The essentials: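 Concentration-response qHTS: ATP loss measured by CellTiter-Glo luminescence after 24 h compound exposure at 37 C. Cells were LYMP1-003 human lymphoblastoid, 2500 per well. AC50 derived via standard Hill equation modeling.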

A short description of assay [13]: Cell Viability - LYMP1-003 - Assay at 40 hr (AID 964). Further: potency means the concentration at half of the fitted maximal effect; nearly all actives have a fitted effect of over 60% in size. Particulars: LYMP1-003 lymphoblastoid viability; series mostly up to 92.2 µM. An outline of the steps:
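Viability is taken as cellular ATP, read by CellTiter-Glo luminescence after 40 h of compound exposure at 37 C. Cells: human lymphoblastoid line LYMP1-003 at 2500/well; AC50 values derived by Hill-equation fitting of concentration-response data.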

Assay [14] can be described thus: Confirmation and Secondary Assay for Modulators of Hemoglobin Beta Chain Splicing at IVS2 705 locus (AID 930).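 Further: HeLa cells stably expressing the EGFP-705 splicing reporter; GFP fluorescence per well restored by corrected splicing of the IVS2-705 intron in EGFP.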 The following applies: HeLa EGFP-705 splicing reporter, GFP fluorescence, 48 h; series mostly up to 46.1 µM. An outline of the steps:
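Assay measures total GFP intensity per well in HeLa EGFP-705 cells after 2 days with compound; mis-splicing normally truncates EGFP, so fluorescence indicates corrected splicing.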

Assay [15] is described as follows: qHTS Assay for Identification of Small Molecule Agonists for Thrombopoietin (TPO) Signaling Pathway (AID 917). Particulars: TPO signaling pathway reporter cells, agonist qHTS, stimulated with TPO at its EC50; series mostly up to 38.5 µM. An outline of the steps: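 Stimulation at the TPO EC50 (26 pM final) was used to detect activators. Ba/F3 mouse cells bearing human TPO receptor and a luciferase reporter under the Glycoprotein IIb promoter were exposed to compounds for 24 hrs at 37 C.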

Assay [16] can be described thus: MultiTox-Fluor Cytotoxicity Assay - LYMP1-001 - Live Cells (AID 947). The following applies: LYMP1-001 lymphoblastoid cells, live-cell protease fluorescence viability; series mostly up to 92.2 µM.
The target of assay [17] is Muscarinic acetylcholine receptor M1 (Rattus norvegicus) (UniProt P08482). Nature of the assay: qHTS Assay for Antagonists of Acetylcholine Muscarinic M1 Receptor: Measurement of IP-One Response (AID 944). Further: nearly all actives have a fitted effect of over 75% in size. Particulars: CHO-M1 cells, IP-One HTRF, antagonist mode; series mostly up to 46.1 µM. The essentials:
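IP1 accumulation measured via TR-FRET between d2-IP1 and Eu-cryptate anti-IP1 antibody after carbachol (200 nM, EC80) stimulation for 30 min; rat M1-transfected CHO cells received compound 10 min before agonist.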

Values without a mark were called inactive. Results filed as inconclusive are left out. A call without a number means that no potency is given here. Active and inactive are the calls of the source. Unless noted, the call rests on the fitted dose curve; in most records, active means well fitted curve in the direction sought with a large enough effect; inconclusive means small, poorly fitted or top-dose-only effect, or another doubt; inactive means no such curve, though single readings can be large; an effect the other way counts as inactive or inconclusive.

Chain of Pyruvate kinase (Leishmania mexicana) (Q27686 2-499 E452W): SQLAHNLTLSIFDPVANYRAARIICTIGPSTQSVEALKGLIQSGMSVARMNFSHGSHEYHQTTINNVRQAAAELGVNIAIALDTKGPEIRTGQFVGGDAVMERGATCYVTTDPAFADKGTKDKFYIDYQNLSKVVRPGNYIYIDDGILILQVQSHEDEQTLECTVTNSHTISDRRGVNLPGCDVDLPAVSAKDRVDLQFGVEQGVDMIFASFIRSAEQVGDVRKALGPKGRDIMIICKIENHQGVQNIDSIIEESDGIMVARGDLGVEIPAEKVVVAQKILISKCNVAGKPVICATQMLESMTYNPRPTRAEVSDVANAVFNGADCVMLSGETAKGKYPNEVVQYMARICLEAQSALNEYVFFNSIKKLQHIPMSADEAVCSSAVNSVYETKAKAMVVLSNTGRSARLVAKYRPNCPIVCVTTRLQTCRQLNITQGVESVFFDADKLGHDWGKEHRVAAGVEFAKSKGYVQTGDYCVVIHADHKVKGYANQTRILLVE
Chain of Muscarinic acetylcholine receptor M1 (Rattus norvegicus) (P08482 whole entry, looked up): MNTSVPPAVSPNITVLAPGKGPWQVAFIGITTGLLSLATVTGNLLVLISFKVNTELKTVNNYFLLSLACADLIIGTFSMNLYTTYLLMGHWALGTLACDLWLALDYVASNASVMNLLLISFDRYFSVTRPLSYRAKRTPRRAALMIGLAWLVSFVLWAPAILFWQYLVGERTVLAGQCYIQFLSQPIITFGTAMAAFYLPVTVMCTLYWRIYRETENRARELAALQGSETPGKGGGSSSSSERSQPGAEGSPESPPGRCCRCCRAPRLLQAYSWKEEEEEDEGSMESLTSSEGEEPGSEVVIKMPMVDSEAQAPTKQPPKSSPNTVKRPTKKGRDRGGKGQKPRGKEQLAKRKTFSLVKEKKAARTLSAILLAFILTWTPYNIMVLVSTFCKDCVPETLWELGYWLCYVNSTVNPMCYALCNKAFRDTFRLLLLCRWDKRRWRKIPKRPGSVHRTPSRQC
Chain of Pyruvate kinase PKM (Homo sapiens) (P14618 whole entry, looked up): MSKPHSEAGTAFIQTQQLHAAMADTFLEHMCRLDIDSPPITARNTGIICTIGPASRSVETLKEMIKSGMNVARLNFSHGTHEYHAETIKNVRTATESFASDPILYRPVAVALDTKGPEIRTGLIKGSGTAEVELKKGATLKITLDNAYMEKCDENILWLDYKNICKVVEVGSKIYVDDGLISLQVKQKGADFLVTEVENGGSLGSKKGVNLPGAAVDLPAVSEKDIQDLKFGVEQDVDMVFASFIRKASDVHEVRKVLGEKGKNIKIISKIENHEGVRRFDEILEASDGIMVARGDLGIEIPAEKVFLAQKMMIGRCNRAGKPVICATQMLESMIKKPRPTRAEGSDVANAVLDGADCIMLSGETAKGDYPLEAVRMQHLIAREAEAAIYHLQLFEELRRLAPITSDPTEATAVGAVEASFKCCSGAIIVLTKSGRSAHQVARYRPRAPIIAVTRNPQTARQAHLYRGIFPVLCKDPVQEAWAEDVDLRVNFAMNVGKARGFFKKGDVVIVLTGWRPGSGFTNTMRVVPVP
Chain of Cytochrome P450 2C19 (Homo sapiens) (P33261 whole entry, looked up): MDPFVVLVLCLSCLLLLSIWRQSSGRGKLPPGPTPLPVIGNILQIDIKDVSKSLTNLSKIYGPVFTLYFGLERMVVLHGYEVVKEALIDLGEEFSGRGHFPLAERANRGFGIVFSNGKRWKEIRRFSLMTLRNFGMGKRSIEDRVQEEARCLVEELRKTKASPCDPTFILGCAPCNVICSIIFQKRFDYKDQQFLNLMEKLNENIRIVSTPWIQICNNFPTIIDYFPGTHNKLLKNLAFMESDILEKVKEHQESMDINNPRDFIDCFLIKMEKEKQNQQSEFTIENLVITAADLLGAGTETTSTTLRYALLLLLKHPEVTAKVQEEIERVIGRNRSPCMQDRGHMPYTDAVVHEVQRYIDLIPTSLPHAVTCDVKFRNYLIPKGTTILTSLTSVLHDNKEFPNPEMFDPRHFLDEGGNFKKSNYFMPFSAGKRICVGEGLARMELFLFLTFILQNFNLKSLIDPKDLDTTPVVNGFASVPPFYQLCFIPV

As to `CCN1CCN(c2cc3c(cc2F)c(=O)c(C(=O)O)cn3C2CC2)CC1`, the call in [1] was inactive.

Consider `C[C@@H]1CN(CCCn2c3ccccc3c3ccccc32)C[C@H](C)N1`, for which, in assay [2], the Potency was 3.16 µM (active).

In the case of `OCc1ccccc1O`, the outcome in [1] was inactive.

For `CCCCOc1ccc(OCCCN2CCOCC2)cc1`, the compound was called inactive in assay [1].

On to `CCOc1ccc2nc3cc(N)ccc3c(N)c2c1`, for which the compound was classed as inactive in [1].

As to `COc1c(C)c2c(c(O)c1C/C=C(\C)CCC(=O)O)C(=O)OC2`, in assay [2], the Potency result is “inactive”. Further, the call in assay [1] was inactive.

As to `CCOC(=O)n1ccn(C)c1=S`, in assay [1], the outcome was inactive.

Consider `Cc1cc(=O)n(-c2ccccc2)n1C`, for which the compound was called inactive in assay [1].

As for `Oc1ccc(O)cc1`, the Potency result in assay [2] is “inactive”. Also, the Potency in assay [3] is 12.6 µM (active); in assay [4], 25.1 µM (active); in assay [7], 31.6 µM (active); in [9], 12.6 µM (active); in assay [10] it was 12.6 µM (active); in assay [11], 50.1 µM (active). For the same compound, the Potency in assay [12] is 39.8 µM (active); in assay [13], 12.6 µM (active). Besides, the result in [5], in assay [6] and in assay [8] was inactive.

Turning to `CCCCc1nc(Cl)c(CO)n1Cc1ccc(-c2ccccc2-c2nn[nH]n2)cc1`, the compound was called inactive in assay [1].

Consider `COc1ccc(OC)c(C(O)CNC(=O)CN)c1` (configuration not stated), for which the result in [1] was inactive.

In the case of `O=C(COc1ccc(Cl)cc1)N1CCN(Cc2ccc3c(c2)OCO3)CC1`, the Potency in assay [2] was 5.01 µM (active). Besides, the compound was called inactive in assay [1] and in assay [14].

For the compound `CCN(CC)CCOC(=O)C(c1ccccc1)C1CCCCC1` (configuration not stated), the call in assay [1] was inactive.

Consider `CO/N=C1\CN(c2nc3c(cc2F)c(=O)c(C(=O)O)cn3C2CC2)CC1CN` (configuration not stated), for which, in assay [1], the compound was called inactive.

Regarding `CCN(CC)C(=O)N1CCN(C)CC1`, the result in [1] was inactive.

Consider `CN1CCN(C(c2ccccc2)c2ccccc2)CC1`, for which, in assay [1], the call was inactive.

With `CN(C)CC/C=C1\c2ccccc2Sc2ccc(Cl)cc21`, in [1], the result was inactive.

With `Cc1ccc(C(=O)C(C)CN2CCCCC2)cc1` (configuration not stated), the result in assay [1] was inactive.

Consider `CCCn1c(=O)[nH]c(=O)c2[nH]cnc21`, for which the Potency entry in assay [2] was “inactive”. Besides, the result in assay [15], in [6] and in assay [8] was inactive.

Turning to `Cc1ccnc(NS(=O)(=O)c2ccc(N)cc2)n1`, in [1], the call was inactive.

For `CC(=O)N(O)CCCCCNC(=O)CCC(=O)N(O)CCCCCNC(=O)CCC(=O)N(O)CCCCCN`, the outcome in [1] was inactive.

For the compound `CCN(CCCc1ccccc1)CCCc1ccccc1`, the compound was classed as inactive in [1].

`CN(C(=O)CN(CCO)CC(=O)N(C)C(C)(C)Cc1ccccc1)C(C)(C)Cc1ccccc1`: in assay [1], the compound was classed as inactive.

Regarding `COc1ccc(C2C(=O)c3ccccc3C2=O)cc1`, the compound was called inactive in assay [1].

For `COc1cc(-c2ccc(=O)[nH]n2)ccc1OC(F)F`, the Potency entry in [2] is “inactive”. Besides, the result in assay [15], in assay [5] and in assay [6] was inactive.

On to `CCOc1ccc(Cc2nccc3cc(OCC)c(OCC)cc23)cc1OCC`, for which the call in assay [1] was inactive.

Regarding `Oc1ccc(Cl)c2cccnc12`, in assay [1], the result was inactive.

Consider `CCCC(=O)Nc1ccc(OCC(O)CNC(C)C)c(C(C)=O)c1` (configuration not stated), for which the call in assay [1] was inactive.

As for `CC(=O)Nc1c(I)cc(I)c(C(=O)O)c1I`, the compound was classed as inactive in [1].

Turning to `CCCCOc1ccc(C(=O)CCN2CCCCC2)cc1`, the compound was classed as inactive in [1].

Regarding `C=C(CC)C(=O)c1ccc(OCC(=O)O)c(Cl)c1Cl`, the outcome in assay [1] and in [14] was inactive. Besides, the Potency in assay [4] was 50.1 µM (active); in [9] it was 31.6 µM (active); in assay [10], 50.1 µM (active). The Potency result in assay [16], in assay [11] and in assay [12] was “inactive” throughout.

Take `CCCCOc1cc(C(=O)NCCN(CC)CC)c2ccccc2n1`: in assay [1], the outcome was inactive.

As for `CC(C)NC[C@@H](O)COc1cccc2ccccc12`, the call in [1], in assay [15] and in assay [8] was inactive. Besides, the Potency result in assay [17] is “inactive”.

In the case of `COc1cc(OC)cc(OC)c1`, the call in assay [1] and in [14] was inactive.

As for `CC/C(=C(/CC)c1ccc(O)cc1)c1ccc(O)cc1`, the result in assay [1] was inactive. In addition, the Potency result in assay [4], in assay [16], in assay [7], in assay [10], in assay [11] and in assay [12] was “inactive” throughout.
